Only some compounds are listed: those with a hit (about 10% of all), similar ones and a draw of the others.
Luc counter: Kinase-Glo luciferase inhibition (counter-screen). actives 0.28% (n = 200,000). Q27757. Kinase-Glo luciferase, ATP luminescence, 8 min. Potency, µM (series often up to 38.3 µM), inactives show top-dose activity change, negative = inhibition, hits mostly inhibitors. AID 1379; active = well fitted inhibition curve with a large enough effect; inconclusive = small, poorly fitted or top-dose-only effect; also: potency is read from the fitted curve at half-maximal effect; nearly all actives have a fitted effect of over 60% in size
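Kinase-Glo luciferase light output from ATP and luciferin was measured with 10 uM ATP, within the enzyme's linear range. Buffer: 50 mM imidazole pH 7.2, 50 mM KCl, 7 mM MgCl2, 0.01% Tween 20, 0.05% BSA; luminescence read after 8 min at ambient temperature.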
HPGD inh: inhibitors of human 15-hydroxyprostaglandin dehydrogenase (HPGD) | AID 894 | P15428 | Potency, µM, inactives show at the highest dose activity change, negative = inhibition, hits mostly inhibitors | actives 4.3% (n = 150,000) | purified HPGD, NADH fluorescence kinetic, PGE2 substrate; also: potency is read from the fitted curve at half-maximal effect
Target sequence (P15428 whole entry, looked up): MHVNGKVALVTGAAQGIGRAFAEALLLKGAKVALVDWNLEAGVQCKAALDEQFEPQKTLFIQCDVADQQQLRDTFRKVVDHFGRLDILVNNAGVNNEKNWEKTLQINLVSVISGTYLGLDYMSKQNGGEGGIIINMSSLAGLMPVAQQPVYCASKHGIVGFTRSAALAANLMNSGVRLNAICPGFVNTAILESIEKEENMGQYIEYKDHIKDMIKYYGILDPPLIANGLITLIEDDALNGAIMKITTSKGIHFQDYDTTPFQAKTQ
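NADH formation kinetics: reaction with 30 uM PGE2 and 1 mM NAD+ (final), 20 nM enzyme, Tris-HCl pH 8 with Tween 20, after 15 min compound preincubation at room temperature. Fluorescence change, last versus first of five reads.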
LMNA splice mod: modulators of lamin A splicing | HeLa LMNA splicing GFP/RFP minigene ratio, 48 h | Potency, µM (highest dose often 46.1 µM), without a hit: at the highest dose ratio change, negative = inhibition, usual class: inhibitors | actives 0.01% (n = 200,000); active = well fitted inhibition curve with a large enough effect in the signal ratio, with a control signal flat, not every such curve was filed as active; inconclusive = small, poorly fitted or top-dose-only effect, or effect the other way, or a change in a side signal; the % refers to the signal ratio; also: potency is read from the fitted curve at half-maximal effect
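S3 HeLa cells stably expressing lamin A-EGFP splicing minigene plus DsRed2, 600 cells/well, 48 h compound exposure at 37C. Laser-scanning cytometry; analysed as GFP (500-530 nm)/RFP (575-640 nm) total intensity ratio; 0.5% DMSO vehicle.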
ALDH1A1 block: blocks purified human ALDH1A1 activity; P00352; AID 1030; actives 7.3% (n = 220,000); Potency, µM (doses to about 75.3 µM), for the others: top-dose activity, negative = inhibition, actives largely listed as inhibitors; Purified ALDH1A1, NADH fluorescence, propionaldehyde substrate;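 also: potency is read from the fitted curve at half-maximal effect; plate controls were no enzyme wells and a reference inhibitor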
Target sequence (P00352 whole entry, looked up): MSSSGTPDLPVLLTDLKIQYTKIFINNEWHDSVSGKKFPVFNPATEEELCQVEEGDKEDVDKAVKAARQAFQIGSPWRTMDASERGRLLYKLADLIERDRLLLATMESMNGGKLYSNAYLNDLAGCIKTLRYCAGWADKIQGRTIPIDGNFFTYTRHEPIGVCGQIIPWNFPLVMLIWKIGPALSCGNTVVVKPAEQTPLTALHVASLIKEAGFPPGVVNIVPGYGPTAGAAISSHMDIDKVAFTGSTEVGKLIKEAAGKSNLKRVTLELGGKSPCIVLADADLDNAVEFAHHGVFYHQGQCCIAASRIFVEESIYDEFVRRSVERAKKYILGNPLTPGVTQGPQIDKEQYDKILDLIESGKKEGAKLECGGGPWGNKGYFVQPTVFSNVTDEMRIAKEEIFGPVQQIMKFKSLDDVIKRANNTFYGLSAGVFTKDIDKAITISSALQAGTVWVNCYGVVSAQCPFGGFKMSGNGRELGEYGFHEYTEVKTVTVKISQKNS
PNC inhibitor: blocks assembly of the perinucleolar compartment; actives 3.1% (n = 140,000); PC3M PTB-GFP, PNC prevalence imaging, 16 h; active compounds read low; activity change (PNC), negative = inhibition, % at 10 µM;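 active = readout at or below -70, meaning at least 70% loss of cells showing the perinucleolar compartment, a nuclear body marking cancer cells; inconclusive = readout between -30 and a set limit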;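 also: plate controls were DMSO wells for no effect and camptothecin positive control wells for full effect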
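PC3M cells stably expressing PTB-GFP, 750–1000 cells/well, treated 16 h at 37 °C with compound (23 nl of library stock), in duplicate. After paraformaldehyde fixation and Hoechst stain, imaged at 20x; PNC prevalence scored by image analysis.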
An asterisk follows results filed as active; ? = inconclusive; . = not tested or not shown; [ ] = another dose, or the depositor's remark. Unless noted, calls follow the shape of the dose curve; as a rule, active = well fitted inhibition curve with a large enough effect (not every such curve was filed as active); inconclusive = small, poorly fitted or top-dose-only effect, or another doubt; inactive = no such curve, though single readings can be large or run the other way. Unless noted, % is scaled to controls: 0 for no effect and ±100 for the full control effect.

SMILES	Luc counter	HPGD inh	LMNA splice mod	ALDH1A1 block	PNC inhibitor
Cc1ccc(NC(=O)CC(C)S(=O)(=O)c2ccc3c(c2)NC(=O)CO3)c(C)c1 (centres undefined)	.	.	7.4%[46 µM]	.	.
O=C(N/N=C(\c1ccccc1)c1cccnc1)C(O)(c1ccccc1)c1ccccc1	-2.6%	-7.2%	-9.9%	?	-91.9*
COC(=O)c1ccc(C2/C(=C(/O)c3ccc(OC)cc3)C(=O)C(=O)N2c2cc(C)on2)cc1 (centres undefined)	2.1%	?	-0.1%	12.6µM*	?
O=C1CC(N2CCN(c3ccc(F)cc3)CC2)C(=O)N1Cc1cccs1 (centres undefined)	15.2%	-10.7%	3.4%	14.1µM*	-26.0
O=C(c1ccc(C(=O)N2CCOCC2)s1)N1CCOCC1	-1.0%	20µM*	16.6%	3.9%	-16.5
CCc1c(C)sc(NC(=O)Cn2nc(C)c([N+](=O)[O-])c2C)c1C(N)=O	3.5%	.	10.4%[46 µM]	7.08µM*	.
CC(=O)N1CCc2cc(CNC(=O)Nc3ccc(Br)c(C)c3)ccc21	.	.	27.5%[46 µM]	.	.
CC(C)(C)OC(=O)N1CCC(N2CCN(Cc3ccccc3)C(=O)C2=O)CC1	.	.	8.5%[46 µM]	.	.
Cc1cccc(OCC(=O)NN2C(=O)C3C4C=CC(O4)C3C2=O)c1 (centres undefined)	-3.7%	.	-11.8%[9.22 µM]	3.16µM*	.
CCOC1=NN(c2ccccc2)C(=O)/C1=C\N(C)C	1.8%	.	-7.6%[46 µM]	-19.8%	.
COCC(C)n1c(C)cc(C(=O)COC(=O)c2ccc(N3CCCC3=O)cc2)c1C (centres undefined)	19.0%	-13.1%	7.8%	25.1µM*	-19.8
Cc1cccc(NC(=O)c2ccc(C3SCC(=O)N3CCc3ccccc3)cc2)c1 (centres undefined)	3.3%	?	?	?	31.7
COc1ccc(CCNC(=O)c2ccc(CS(=O)(=O)Cc3cccc(C)c3)o2)cc1OC	.	.	-5.0%[46 µM]	.	.
COc1ccc(O[C@H]2C=C[C@@H](c3ccccc3)O[C@H]2COC(=O)CC/C(C)=N/OCC[C@@H]2C=C[C@H](OC(C)=O)[C@H](COC(C)=O)O2)cc1	.	.	.	-2.6%[13.5 µM]	.
CCC(=O)Nc1ccc(Nc2ccccc2)cc1	2.4%	-21.8%	-12.5%	9.2%	?
COc1cccc(-n2nnc3c(=O)n(Cc4cccc(F)c4)cnc32)c1	-1.2%	14.1µM*	20.3%	4.3%	-3.4
CNc1ccccc1	.	-10.0%	.	-19.9%	.
CCCCN(c1ccccc1)S(=O)(=O)c1ccc2c(c1)CCN2C(=O)CCC(=O)O	-2.5%	-12.8%	-20.9%	7.4%	-83.1*
CCCc1nc(SCC(=O)c2ccc(F)cc2)c2ccccc2n1	0.4%	.	.	17.8µM*	.
COc1ccc(NC(=O)/C(Cl)=C(/Cl)S(=O)Cc2ccc(Cl)cc2)cn1 (centres undefined)	-1.5%	.	?	0.355µM*	.
Cc1ccc(O)c(C2=NOC(O)(C(F)(F)C(F)F)C2)c1 (centres undefined)	0.1%	5.01µM*	?	9.1%	?
CCOC(=O)CSc1nnc(CSc2nc3sc4c(c3c(=O)[nH]2)CCC4)n1-c1ccccc1	-0.8%	8.91µM*	22.4%	8.4%	15.8
CCN(C(=O)c1cc2cccc(OC)c2oc1=O)c1ccccc1	0.2%	22.4µM*	-0.3%	-2.5%	23.0
C=CCC(C)(O)c1cccs1 (centres undefined)	1.1%	-6.5%	.	-2.3%	.
O=C(c1ccco1)N1CCC2(CCN(Cc3ccccc3)CC2)CC1	-3.2%	0.9%	.	17.8µM*	.
SMILES	Luc counter	HPGD inh	LMNA splice mod	ALDH1A1 block	PNC inhibitor
COc1ccc(NS(=O)(=O)c2cc(C)ccc2NC(=O)c2cc(C)oc2C)cc1	-0.5%	-17.8%	?	7.94µM*	0.9
Cc1nc(NS(=O)(=O)c2cccs2)c2c3c(sc2n1)CCC3	-0.5%	-17.3%	9.4%	?	-19.3
CN(C(=O)COc1ccccc1C(=O)NCCc1ccccc1)c1ccccc1	-0.9%	-0.2%	-4.1%	-1.7%	-99.9*
NC(=S)N/N=C\c1c[nH]c2ccccc12	-4.6%[7.66 µM]	-12.7%	.	-0.3%[13.5 µM]	.
N#CCCn1c(=O)cnc2cnc(N3CCNCC3)nc21	0.5%	?	.	?	.
O=C(NCc1ccccc1)C(c1ccc(F)cc1)N(Cc1ccc2c(c1)OCO2)C(=O)Cn1nnc(-c2cccs2)n1 (centres undefined)	-0.5%	-4.0%	-3.3%	25.1µM*	-4.6
COC(=O)c1ccc(NC(=O)C2C3CCC(C3)C2C(=O)O)cc1 (centres undefined)	1.4%	-13.6%	4.7%	?	-9.1
COc1ccc(CCN2C(=S)N(C)C(=O)C2CC(=O)Nc2ccc(F)cc2)cc1 (centres undefined)	.	.	?	1.26µM*	.
CCOC(=O)c1sc(=S)n(-c2ccccc2Cl)c1SC	1.9%	17.8µM*	?	17.8µM*	10.0
CCC1CCCCN1C(=O)Cn1c(=O)n(-c2ccccc2C(F)(F)F)c(=O)c2c(C)c(C(=O)N(C)C)sc21 (centres undefined)	.	.	12.5%[46 µM]	.	.
O=C(c1cccc([N+](=O)[O-])c1)N1CCN(c2ccc(Nc3ccccc3)nn2)CC1	.	.	-6.2%[46 µM]	.	.
COC(=O)N1CCC2(CCCN(Cc3ccc(C#N)cc3)C2)CC1	-4.0%	-5.0%	.	9.6%	.
COc1ccc(-n2cc(C(=O)Nc3cc(F)ccc3F)c3ccccc3c2=O)cc1	.	.	0.8%[46 µM]	.	.
Cc1ccc(S(=O)(=O)Cc2ccc(C(=O)O)o2)cc1	22.3%	-22.8%	-3.2%	8.91µM*	-27.0
O=C(CSCc1ccc([N+](=O)[O-])cc1)NC1CC1	1.1%	0.3%	-0.6%	5.7%	2.1
CCOC(=O)Cn1nnnc1C(CC)N(Cc1cc2ccc(C)cc2[nH]c1=O)C1CCCC1 (centres undefined)	17.0%	-16.5%	-7.2%	20µM*	-19.9
COc1ccccc1C(=O)Nc1ccc2nc(SCC(=O)N(C)c3ccccc3)sc2c1	.	.	-14.1%[46 µM]	.	.
COc1ccc(CNC(=O)Cn2nc3c(cc2=O)CCCC3)cc1	.	.	-4.0%[46 µM]	.	.
CC(C)(C)c1ccc(C(=O)N/C(=C\c2cccs2)C(=O)NCc2ccco2)cc1	.	.	-2.6%	3.16µM*	-24.0
Cc1nonc1C1CCCN1Cc1cn[nH]c1-c1ccc2c(c1)OCO2 (centres undefined)	.	.	.	15.8µM*	.
C/C(=N\NC(=O)COc1ccc([N+](=O)[O-])cc1)C(C)(C)C	-3.2%	-6.9%	2.8%	20µM*	46.0
O=C(c1ccc(-c2ccc(Cl)cc2)o1)N1CCN(c2ccc([N+](=O)[O-])cc2Cl)CC1	1.3%	-15.9%	?	3.16µM*	-20.4
COc1ccccc1CC(NC(C)=O)C(=O)NC1CCN(c2nnnn2-c2ccccc2)CC1 (centres undefined)	-0.1%	-11.8%	-4.4%	5.62µM*	-25.5
C=NC(C(=O)NC1C(=O)N2C1SC(C)(C)C2C(=O)O)c1ccccc1 (centres undefined)	-7.5%	?	.	?	.
CCn1c(SCC(=O)N/N=C(\C)c2ccncc2)nnc1-c1ccccc1	0.3%	.	.	1.3%	.
CC(C)C(NC(=O)CN(c1cccc(F)c1)S(C)(=O)=O)C(C)C	-2.0%	-1.8%	-2.2%	35.5µM*	16.1
COC(=O)N1CC=CC1(C)C(=O)NCc1ccc(C)o1 (centres undefined)	-5.1%	-35.0%	.	?	.

Bioassay records: PubChem, National Center for Advancing Translational Sciences (NCATS)
